Rows were chosen to be rich in hits. Some 4% of all compounds tested hit in one or more screens of this group.
Wnt bcat act – Wnt/beta-catenin pathway activators, primary screen, cell-based, plate reader, single point; Wnt/beta-catenin reporter cell assay, activator; activation, % at 9.35 µM; 300,000 compounds, 1.2% hits; AID 743398, 2014; in the data active = activation above about 30%, passing the limit was not always enough; inconclusive = no clear call, values can overlap the other calls;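 also: 0% = neutral control wells and 100% = positive control wells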
PAX8 inh HTS – inhibitors of PAX8-driven TPO luciferase reporter, primary screen, RMG-I cells, single concentration. 360,000 compounds, 1.2% hits. SteadyGlo, 24 h. AID 652154, 2013. inhibition, % at 12.6 µM;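 active = mean replicate inhibition at least 60% with every replicate also reaching 60%; inconclusive = only one of the two criteria is met; inactive = mean below 60% and not all replicates reaching 60%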;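 also: luciferase light reporting Pax8 driven TPO promoter activity; plate controls were median of neutral control wells for no effect and mitoxantrone controls for full effect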
MITF TRPM1 inh – inhibitors of MITF-dependent TRPM1 promoter reporter, primary screen, cell-based, SK-MEL-5, single point, luciferase; SK-MEL-5 TRPM1 promoter luciferase, 24 h; inhibition, % at 12.5 µM; 330,000 compounds, 0.83% hits; AID 488899, 2010;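 active = mean inhibition across replicates of 60% or more, whatever share of single replicates reaches that level; inconclusive = some that reach 60%, reason not given; inactive = mean inhibition across replicates below 60%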
MITF act – activators of MITF-driven TRPM1 promoter reporter, primary screen, cell-based, SK-MEL-5, luciferase, single point | SK-MEL-5 TRPM1-promoter luciferase, 24 h; % of positive control, neutral wells = 0 | activation, % at 12.5 µM | 300,000 compounds, 0.75% hits | AID 588334, 2011;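 active = mean activation of at least 80% with every replicate also reaching 80%; inconclusive = mean reaches 80% but some replicate falls short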;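 also: 0% = neutral control wells and 100% = parthenolide positive control wells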
EWS-Fli inh – EWS/Fli-driven NR0B1 reporter inhibitors, primary screen, A673 cells, NR0B1 luciferase, luminescence, MLPCN library; inhibition, % at 12.6 µM; 350,000 compounds, 0.67% hits; viability-normalised; AID 651661, 2012;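 active = mean inhibition of at least 50% after viability correction, with every replicate also passing that limit; inconclusive = mean reaches 50% but only one of two replicates passes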;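 also: firefly luciferase signal divided by Alamar Blue viability fluorescence both relative to DMSO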
esBAF inh – Bmi1 luciferase reporter increase in mESCs, primary screen, esBAF inhibitor project, mouse ES cells, Bmi1 luciferase knock-in, single point | 24 h; 100% = twice the neutral-well signal | 350,000 compounds, 2% hits | reporter increase, % at 12.5 µM; in the data active = activation above about 40%; inconclusive = no clear call, values can overlap the other calls;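 also: 0% = median of the plate's neutral control wells and 100% = double that signal; a rise in the Bmi1 reporter signal indicates esBAF inhibition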
* marks the source's active call; other numbers are inactive results; ? = inconclusive; . = no result shown; ! = not confirmed by another sample.

SMILES | Wnt bcat act | PAX8 inh HTS | MITF TRPM1 inh | MITF act | EWS-Fli inh | esBAF inh
C[C@H](CO)N1C[C@H](C)[C@H](CN(C)Cc2cccnc2)Oc2cc(C#CC3CC3)ccc2S1(=O)=O | . | . | . | . | -7 | 0
O=C(Nc1nc2ccc(F)cc2s1)C1CCCO1 (centres undefined) | . | . | -107 | 112* | . | 99*
COc1ccc(/C=N/Nc2nncc3ccccc23)cc1 | . | 6 | 5 | 1 | 67* | -37
O=S1(=O)c2ccc(Br)cc2N2CCC[C@@H]2CN1Cc1ccccc1 | -3 | 21 | 18 | -18 | 52* | -4
FC(F)(F)c1cccc(-c2cc3nc(NCCCn4ccnc4)ccn3n2)c1 | -1 | -19 | . | . | -28 | 28
CCOc1ccc(N(C)c2ccc(/C=C3/SC(=S)NC3=O)cc2)cc1 | 0 | 19 | 11 | . | -9 | -18
Cc1cc(-n2c(C)cc(C(=O)CSc3ccccn3)c2C)no1 | 21 | . | -100 | 107* | -59 | 76*
Cc1nc2c3cc(Cl)ccc3n(CCN3CCCCC3)c2s1 | . | . | 25 | -23 | . | 51*
COCC(=O)N1CC2(C1)[C@H](c1ccccc1)[C@H](CO)N2C(=O)c1ccccc1 | . | . | . | . | 5 | .
COc1ccc(-n2nc(C(=O)NCC(=O)N3CCCC3)c3ccccc3c2=O)cc1Cl | 1 | 14 | . | . | -1 | 59*
CCC(=O)N(C)C[C@H]1Oc2cc(-c3cccc(C#N)c3)ccc2S(=O)(=O)N([C@H](C)CO)C[C@H]1C | . | . | . | . | 14 | -2
O=C(C[C@@H]1C=C[C@H](NC(=O)Nc2cccc(F)c2)[C@@H](CO)O1)NCC1CC1 | . | -11 | . | . | -2 | 2
Cc1ccc(NC(=O)CSc2nc3ccccc3c(=O)n2CCCN2CCCCC2)cc1C | 20 | -43 | 70* | . | . | -3
COc1ccc(/C=C2\Sc3ccc(C(=O)NC4CC4)cc3N(C)C2=O)cc1OC | -1 | 21 | -8 | 9 | 5 | 3
Cn1cnc(S(=O)(=O)N2C[C@H](O)COC[C@H]3O[C@@H](CC(=O)NC4Cc5ccccc5C4)CC[C@@H]32)c1 | . | 2 | . | . | 9 | 1
Cc1cc2ncn(CCOc3ccccc3)c2cc1C | . | . | -51 | 56 | . | 83*
C/C(Cc1ccccc1)=N\NC(=O)CNC(=O)c1cccc(Cl)c1 | 33* | -2 | 3 | -3 | -1 | .
C[C@@H]1CN([C@@H](C)CO)C(=O)c2cc(NS(=O)(=O)c3ccc(Cl)cc3)ccc2O[C@@H](C)CCCCO[C@H]1CN(C)C | . | 80* | . | . | -2 | -1
O=c1c2ccccc2nc2n1-c1ccccc1CCC2 | -3 | . | 5 | . | . | 0
CCC(=O)c1ccc(OCC(=O)Nc2ccc3c(c2)OCCO3)cc1 | 1 | -162 | -44 | 46 | -36 | 30
Cc1cc(NC(=O)c2ccc3c(c2)OCCO3)ccc1NC(=O)c1cc2ccccc2o1 | -1 | -16 | -38 | 37 | -52 | -2
O=C1CN(Cc2ccccc2)C[C@H]2[C@@H](c3ccc(Br)cc3)[C@@H](CO)N12 | . | -4 | . | . | 2 | .
CCCNC(=O)COC(=O)/C=C/c1ccco1 | -1 | 88* | -4 | 2 | -1 | .
Clc1ccc(OCCCCCN2CCCC2)c(Br)c1 | 4 | 9 | -23 | 27 | 4 | -3
CCCCn1c(CN2CCN(C(=O)OCC)CC2)nc2c1c(=O)n(C)c(=O)n2C | 42* | 13 | 8 | -8 | . | -4
SMILES | Wnt bcat act | PAX8 inh HTS | MITF TRPM1 inh | MITF act | EWS-Fli inh | esBAF inh
CC(C)(C)S(=O)(=O)c1cnc(N2CCOCC2)nc1N | 2 | -2 | 3 | . | 7 | .
COc1ccc(-c2nc3cc(NC(=S)NC(=O)Cc4ccccc4)ccc3o2)cc1 | . | -132 | -94 | 97* | . | .
CC(C)(C)c1ccc(-c2cc(N)n[nH]2)cc1 | 3 | -8 | 95* | -92 | 63* | -57
CC(C)NC(=O)N(C)C[C@H]1OCCCC[C@@H](C)Oc2ccc(NS(=O)(=O)c3ccccc3)cc2C(=O)N([C@@H](C)CO)C[C@@H]1C | . | 14 | . | . | 19 | .
Cc1cc(C)c2cc(C(=O)Nc3ccc4c(c3)OCO4)[nH]c2c1 | 8 | 4 | . | . | -1 | .
CN(C)c1ccc(-c2nnn(Cc3ccccc3Br)n2)cc1 | 9 | . | -52 | 55 | -57 | 94*
CCOC(=O)C1=C(CN2CCSCC2)NC(=O)NC1c1ccc2c(c1)OCO2 (centres undefined) | -1 | 10 | -2 | 0 | -3 | .
CCN(C(=O)C=Cc1ccco1)c1ccccc1 | 204* | 0 | 9 | -7 | 5 | 5
Cc1cc(NC(=O)c2ccc(Br)o2)ccc1NC(=O)c1ccco1 | 5 | -56 | -20 | 23 | -67 | 24
Cc1ccc2nc(-c3ccc(NS(=O)(=O)c4ccc(F)c(F)c4)cc3)sc2c1 | 38* | -27 | -52 | 58 | . | .
O=C(Nc1ccccc1)Nc1ccc2ncoc2c1 | 8 | -54 | -15 | 14 | -65 | .
CCOC(=O)c1c(C)oc2c1c(C(c1cccnc1)N1CCOCC1)c(O)c1ccccc12 (centres undefined) | . | . | -41 | 45 | . | 69*
O=C(O)c1ccc(N/N=C/c2cc3ccccc3nc2Cl)cc1 | 29 | -126 | -85 | 88* | -43 | .
O=C(Nc1nnc(-c2cccs2)s1)c1cccc(F)c1 | 39* | -70 | -30 | 32 | -29 | 60*
COC(=O)c1cccc(NC(=S)Nc2cccc(Cl)c2C)c1 | 0 | -4 | -3 | 0 | -4 | .
Cc1ccc(NC(=O)/C(C#N)=C/c2ccc(C)s2)c(C)c1 | . | . | -40 | 42 | . | 42*
CC(C)c1cc(C(=O)Nc2cc(Cl)ccc2O)no1 | . | . | -56 | 62 | . | 55*
Cc1ccc(NC(=O)c2cc(-c3ccc4c(c3)OCO4)on2)cc1C | 3 | 5 | -25 | 29 | 0 | 6
Cc1c(Cl)ccc2sc(NC(=O)c3ccco3)nc12 | ? | -170 | . | . | -88 | 64*
COc1cccc(/C=C/C(=O)NNC(=O)c2ccccc2)c1OC | 34* | . | -18 | 16 | -42 | .
Cc1ccc(S(=O)(=O)N(C)C[C@@H]2OCc3ccccc3-c3c(n(C)c4ccccc34)C(=O)N([C@H](C)CO)C[C@@H]2C)cc1 | -3 | 71*! | . | . | 8 | 2
CCC(=O)c1ccc(OCc2ccc(C(=O)OC)cc2)c(OC)c1 | . | . | -26 | 30 | . | 12

Screening results (PubChem BioAssay)
